Reference: PubChem BioAssay (NCI)
This is part of a sample that, as a whole, favours compounds with a hit. Of some 83,000 tested, about 20% had one in any assay.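 Step 1: grow cells in 96-well plates. Step 2: add test compound at a single concentration. Step 3: incubate 48 h. Step 4: record percent growth.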 A number with no mark means an inactive call. Calls of active or inactive are those of the source. Rule for the calls: active = growth percent below 10; inactive = the rest.

How the values were obtained:
Test in all cases: NCI-60 one-dose screen, 48 h (100 = growth as untreated, 0 = no growth, -100 = all killed)
Settings in all cases: 10 µM unless noted
[1] = test system: DU-145 prostate
[2] = test system: K-562 leukemia
[3] = test system: MALME-3M melanoma
[4] = test system: MDA-MB-231 breast
[5] = test system: RXF 393 renal
[6] = test system: SF-268 CNS
[7] = test system: SF-295 CNS
[8] = test system: SF-539 CNS
[9] = test system: UACC-257 melanoma
[10] = test system: M14 melanoma
[11] = test system: HCT-15 colon
[12] = test system: HT29 colon
[13] = test system: SNB-75 CNS
[14] = test system: SNB-19 CNS
[15] = test system: U251 CNS
[16] = test system: PC-3 prostate
[17] = test system: SK-MEL-5 melanoma
[18] = test system: UACC-62 melanoma
[19] = test system: LOX IMVI melanoma
[20] = test system: SK-MEL-28 melanoma

| SMILES | growth [1] | growth [2] | growth [3] | growth [4] | growth [5] | growth [6] | growth [7] | growth [8] | growth [9] | growth [10] | growth [11] | growth [12] | growth [13] | growth [14] | growth [15] | growth [16] | growth [17] | growth [18] | growth [19] | growth [20] |
| --- | --- | --- | --- | --- | --- | --- | --- | --- | --- | --- | --- | --- | --- | --- | --- | --- | --- | --- | --- | --- |
| NC(=O)Nc1ccc2ncnc(Nc3ccc(Cl)cc3)c2c1 | 52% | 71.4% | 117% | 89.3% | 93.7% | 79.7% | 90.7% | 95.7% | 100% | 107% | 93.1% | 91.6% | 95% | 78.6% | 95.7% | 79% | 89.2% | 87.9% | 95.5% | 106% |
| O=C(N/N=C/[C@@H](O)[C@H](O)[C@H](O)CO)c1ccc(NC(=O)c2cccnc2)cc1 | 112% | 103% | 110% | 102% | 109% | 98.5% | 101% | 103% | 100% | 106% | 103% | 105% | 90.3% | 98.7% | 101% | 101% | 106% | 99.5% | 101% | 103% |
| Cc1ccccc1C(=O)NN | 120% | 104% | 106% | 126% | 118% | 120% | 106% | 114% | 103% | 107% | 106% | 98.9% | 91.1% | 105% | 104% | 92.8% | 119% | 101% | 109% | 115% |
| COc1cc(CCC[P+](c2ccccc2)(c2ccccc2)c2ccccc2)c(OC)c2c1OCO2 | 28.5% | 14.4% | 3.07% (active) | -0.787% (active) | 64.3% | 13% | 66.9% | 46.9% | 5.75% (active) | 17.4% | 93.1% | 47.2% | 3.69% (active) | 15.2% | 11.5% | 14.4% | -48.9% (active) | 0.576% (active) | 29.6% | 32.1% |
| COc1ccc2c(c1)/C(=C/c1sc(=S)n(Cc3ccco3)c1O)C=N2 | 33.5% | 15.8% | 49.1% | 56.5% | 48.7% | 52.8% | 27.8% | 11.2% | 61.3% | 11.8% | 17.8% | 15.8% | 1.19% (active) | 44.5% | 37% | 61.6% | 52.2% | 38.9% | 35.9% | 47.4% |
| Cc1[nH]c(C(=O)Nc2ccc(C(=O)NCCN)cc2OC(C)C)c(Cl)c1Cl | 33.8% | -19.3% (active) | 63.3% | -27% (active) | 83.5% | 68.1% | 89.7% | -22.3% (active) | 105% | -31.1% (active) | 34.3% | 2.87% (active) | 78.4% | 52% | -21.4% (active) | 45% | 71.2% | 84% | -95.1% (active) | 70.9% |
| CCOC(=O)Cn1c(C)c(/C=N/NC(=O)c2cc3c(ccc4ccccc43)o2)c2ccccc21 | 11.2% | 10.9% | 70.8% | 38.8% | -11.1% (active) | 35.7% | 19.3% | -14.1% (active) | 41.5% | 16.8% | 11% | 3.63% (active) | 2.97% (active) | 18% | 15.9% | 10.5% | 7.35% (active) | 35.4% | 24.9% | 45.2% |
| COc1ccc2nc(NC(=O)c3cccnc3Nc3ccc(S(N)(=O)=O)cc3)sc2c1 | 105% | 70.9% | 103% | 106% | 113% | 82.6% | 92.8% | 100% | 113% | 113% | 94.2% | 106% | 74.6% | 99.4% | 97.4% | 71.6% | 89.4% | 82.5% | 100% | 116% |
| CCOC(=O)c1nc(Nc2ccc(C(C)=O)cc2)sc1C | 107% | 99.1% | 106% | 104% | 109% | 102% | 92% | 97.2% | 102% | 104% | 96.8% | 97.5% | 89.7% | 95.9% | 101% | 99.5% | 100% | 95.1% | 99.9% | 102% |
| CCc1ccccc1-n1c(N)c(C#N)c(-c2ccc(Cl)cc2)c(C#N)c1=O | 110% | 114% | 173% | 94.8% | 113% | 104% | 99.3% | 103% | 125% | 104% | 108% | 102% | 90.5% | 111% | 119% | 80.6% | 106% | 98.6% | 100% | 113% |
| Cc1ccc(-c2nc(N3CCN(C(=O)c4ccc(OC(F)(F)F)cc4)CC3)c3ccccc3n2)cc1 | 90.8% | 70% | 104% | 84.3% | 88.5% | 71.9% | 93.9% | 98.2% | 99.3% | 94.9% | 72.8% | 88.9% | 76.2% | 88.4% | 86.1% | 63.9% | 81.5% | 75.4% | 89.4% | 101% |
| C#Cc1cccc(NC(=O)c2ccc(NC(=O)C=C)cc2)c1 | 58.9% [8.25 µM] | 71% [8.25 µM] | 85.2% [8.25 µM] | 90% [8.25 µM] | 58.7% [8.25 µM] | 79.3% [8.25 µM] | 102% [8.25 µM] | 75.6% [8.25 µM] | 69.9% [8.25 µM] | 86.3% [8.25 µM] | 60.9% [8.25 µM] | 44% [8.25 µM] | 39.4% [8.25 µM] | 84.5% [8.25 µM] | 80.6% [8.25 µM] | 67.7% [8.25 µM] | 97.7% [8.25 µM] | 73.9% [8.25 µM] | 79.6% [8.25 µM] | 98.2% [8.25 µM] |
| COc1ccc(-c2nc3sc(-c4ccccc4)cn3n2)cc1 | 83.5% | 23.8% | 67.6% | 47% | 75.3% | 71.8% | 61.8% | 75.2% | 71.8% | 28.4% | 30.4% | 29.6% | 65.2% | 65.9% | 78.8% | 66.5% | 34.4% | 57.2% | 54.4% | 67.6% |
| COc1ccc(OC)c(/C=C2\Oc3cc(OCCN4CCC(Cc5ccccc5)CC4)ccc3C2=O)c1 | 97.3% | 20.7% | 92.6% | 82.9% | 55.5% | 85.1% | 102% | 87% | 101% | 77.2% | 24.3% | 21.4% | 72.6% | 98.8% | 81.2% | 78% | 75.2% | 92.8% | 56.1% | 89.5% |
| CN(C)c1ccc(/C=N\Nc2cc(=O)[nH]c3ccc(Cl)cc23)cc1 | 123% | 91.8% | 122% | 91.5% | 105% | 99.5% | 98% | 101% | 98.1% | 94.5% | 99.3% | 96% | 78.4% | 96.9% | 99.8% | 86.4% | 98.3% | 82.1% | 99% | 114% |
| COc1ccc(C2CC(c3ccc(Nc4nc(Nc5ccc(F)cc5)nc(Nc5ccc(Cl)cc5)n4)cc3)=NN2C(C)=O)cc1 (stereo not given) | 122% | 114% | 88.1% | 90.9% | 86.6% | 131% | 103% | 101% | 98.5% | 104% | 93.6% | 108% | 85.5% | 79.3% | 86.7% | 85.2% | 92% | 90.6% | 105% | 114% |
